Assay results from ChEMBL document CHEMBL3988442, “University of Dundee, Small-Polar-MMV Screening Library” (2021).

Columns and labels:
[1] = molecular target: T1, Aspartate--tRNA(Asp/Asn) ligase (Mycobacterium tuberculosis (strain ATCC 25618 / H37Rv)) (UniProt P9WFW3); assay: Assay for Asp RNA synthetase-1 from Mycobacterium tuberculosis; assay type: functional; design: scale not given: direction of the effect not stated beside the values; conditions: 30 µM; further: in the data most compounds retested in dose-response had high values
T1 sequence (whole entry): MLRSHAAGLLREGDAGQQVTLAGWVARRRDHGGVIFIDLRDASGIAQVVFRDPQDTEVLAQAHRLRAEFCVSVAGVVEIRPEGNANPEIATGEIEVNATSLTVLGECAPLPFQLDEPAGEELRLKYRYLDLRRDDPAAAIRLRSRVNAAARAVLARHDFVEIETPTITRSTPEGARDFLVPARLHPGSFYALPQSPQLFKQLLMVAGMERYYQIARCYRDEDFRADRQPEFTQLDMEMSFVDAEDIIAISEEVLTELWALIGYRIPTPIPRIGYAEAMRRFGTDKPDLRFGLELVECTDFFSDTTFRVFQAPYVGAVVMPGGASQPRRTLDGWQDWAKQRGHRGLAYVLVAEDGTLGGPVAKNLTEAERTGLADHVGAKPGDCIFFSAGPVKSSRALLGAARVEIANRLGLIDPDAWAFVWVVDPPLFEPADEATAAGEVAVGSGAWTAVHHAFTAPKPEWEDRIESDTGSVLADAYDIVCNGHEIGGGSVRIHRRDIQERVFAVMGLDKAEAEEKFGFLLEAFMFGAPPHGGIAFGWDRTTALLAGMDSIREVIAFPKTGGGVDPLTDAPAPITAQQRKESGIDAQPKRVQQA

[2] = molecular target: Shiga toxin 2 (Escherichia coli O157:H7) (UniProt P09385+P09386); assay: E. coli 0.157:H7 Shiga Toxin SOP - stx2 screening assay; assay type: functional; design: scale not given: direction of the effect not stated beside the values; conditions: 30 µM

Row | Structure (SMILES) | Percent Effect [1] [%] | Percent Effect [2] [%]
1 | Cc1nc(C2CCCN2Cc2ncc(C(C)C)o2)no1 (stereo not drawn) | -2.92 | -16.6
2 | CC(=O)N1CCCN(Cc2csc(-c3ncccn3)n2)CC1 | 5.15 | -13
3 | COc1ccc(CNCC(C)Oc2ccccn2)cc1Br (stereo not drawn) | -3.54 | -30.6
4 | CC(C)c1nnc2n1CCN(C(=O)c1ccc(OCC(N)=O)cc1)C2 | -5.82 | -6.36
5 | C=C(Cl)CN1CCC(C(=O)c2cc(F)ccc2F)CC1 | -0.256 | 18.4
6 | O=C(CCCc1ccc(F)cc1)N1C[C@@H](CN2CCOCC2)[C@@H](CO)C1 | 5.03 | -6.96
7 | O=C(NCCc1ccccc1)C1CCCN(c2ccc3nncn3n2)C1 (stereo not drawn) | -2.08 | -7.24
8 | COc1ccc(CN(C)CC(=O)NC2(C)CCS(=O)(=O)C2)cc1F (stereo not drawn) | 10.4 | -2.83
9 | Cc1[nH]c(=O)[nH]c(=O)c1CN1CCCC(CCc2ccccc2)C1 (stereo not drawn) | -0.814 | -2.29
